# This is a sample that favours compounds with a hit; in the whole collection about 1% have one here.
# E-sel TNF inh: blocks E-selectin expression induced by TNF alpha; HUVEC TNFa-induced E-selectin immunofluorescence, high content; inhibition, % at 2 µM; actives 0.71% (n = 120,000);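 active = inhibition above the batch mean plus 3 SD, and confirmed as a hit on visual image review, cut at about 43% in these data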
# TNFa cytotox: toxic to HUVEC cells under TNF alpha stimulation; HUVEC TNFalpha-stimulated, Hoechst cell count, imaging; cell count reduction, % at 2 µM; actives 0.17% (n = 93,000);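 active = cell count reduction exceeding the screen mean by over 5 SD, scaled to untreated wells per plate, cut at about 78% in these data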;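 also: cells counted after 24 h of TNF alpha exposure following the 1 h pretreatment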
# cytoskel mod: cytoskeleton assembly modification | HUVEC TNFa F-actin phalloidin imaging, high content | inhibition, % at 2 µM | actives 0.18% (n = 91,000) | AID 836;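 active = inhibition above the batch mean plus 3 SD and confirmed as a hit by visual image inspection, cut at about 30% in these data, passing the limit was not always enough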
# VCAM1 TNFa inh: reduces TNF alpha induced VCAM1 expression in HUVEC. actives 0.48% (n = 95,000). AID 802. HUVEC TNFa-induced VCAM-1 immunofluorescence, high-content imaging. inhibition, % at 2 µM;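 active = inhibition above the batch mean plus 3 SD, with images confirmed as a hit by eye, cut at about 37% in these data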
# Hits are given with their value; n = inactive; x = no result shown.
SMILES,E-sel TNF inh,TNFa cytotox,cytoskel mod,VCAM1 TNFa inh
COC(=O)CCS(=O)(=O)c1nc(-c2ccccc2)cc(C(F)(F)F)n1,n,n,n,n
COc1cccc(/C=N/NC(=O)CSc2nnc(C)n2-c2ccccc2)c1O,n,n,n,n
CCn1cc(C(=O)NCc2ccco2)c(=O)c2cc(S(=O)(=O)N3CCc4ccccc4C3)ccc21,100,n,n,n
O=C(COc1ccc(Br)cc1)Nc1ccncc1,n,n,n,n
O=c1cnnc(NCc2ccccc2)[nH]1,n,n,n,n
CCN(C(=O)COC(=O)c1cc(C)n(-c2ccc(F)cc2)c1C)C1CCS(=O)(=O)C1 (configuration not stated),99.9,n,n,n
N#CC(C#N)=C1C=CC=CN1/C(=C\c1ccccc1Cl)C(=O)c1ccccc1,69,x,x,x
CCN(CC)c1ccc2cc(-c3nnc(-c4ccccc4)o3)c(=O)oc2c1,n,n,n,n
Cc1cc(N2CCC(C)CC2)nc(-n2nc(C)cc2C)n1,n,n,40,n
O=C(O)CC(=O)Nc1ccccc1,n,n,n,n
C#CCOCCOCCOCCNc1nc(N2CCN(C(=O)[C@H]([C@@H](C)CC)n3cc(CCC(=O)O)nn3)CC2)nc(N2CCN(C(=O)[C@H](C)n3cc(CCCN=C(N)N)nn3)CC2)n1,n,x,x,x
Cc1ccc(CCN2CC(C(=O)NCc3ccco3)CC2=O)cc1 (configuration not stated),n,n,n,n
COc1ccc(CS(=O)(=O)/C(Cl)=C(/Cl)C(=O)Nc2ccc(OC)nc2)cc1,95,n,n,42
Cc1ccc(S(=O)(=O)NNC(=O)c2sccc2-n2cccc2)cc1,62,n,n,n
CCOc1ccccc1Nc1cc(C)nc2nnnn12,n,x,x,x
CCOc1ccc(-n2cc(C(=O)NCc3ccco3)c3cc(OC)c(OC)cc3c2=O)cc1,x,n,63,n
COC(=O)C1=NN(c2cccc(C)c2)C2C(=O)N(c3ccccc3OC)C(=O)C12 (configuration not stated),73,x,x,x
Cc1nn(-c2ccccc2)c(Cl)c1CN(C(=O)CCl)c1cccc2ccccc12,95.8,x,x,x
C=CCNC(=O)/C=C/c1cccs1,94,x,x,x
COc1ccc(NC(=O)CSc2nccn2-c2cccc(OC)c2)cc1,n,n,n,n
O=C(OCn1ncc(Cl)c(Cl)c1=O)c1ccc(F)cc1,100,n,n,n
O=C(Cc1n[nH]c(=O)c2ccccc12)NCc1ccccn1,n,n,n,n
O=c1n(Cc2ccccc2F)c2ccccc2n1Cc1ccccc1F,n,n,31.3,n
CCC(C)Oc1cccc(OCCCCN2C(=O)NC(C)(C)C2=O)c1 (configuration not stated),n,x,100,x
CCOC(=O)C1=C(c2ccccc2)O/C(=C(/C#N)C(F)(F)F)S1,n,n,n,56
SMILES,E-sel TNF inh,TNFa cytotox,cytoskel mod,VCAM1 TNFa inh
COc1ccc(-n2c(=O)c(NC(=O)c3ccccc3)c3n(c2=S)CCCCC3)cc1,n,x,x,x
CCn1c(SCC(=O)Nc2ccc(C(=O)OC)cc2)nnc1-c1cccs1,n,n,n,55
CC(C)(C)c1ccc(OCC(=O)NN2Cc3ccccc3C2=N)cc1,n,x,x,x
Cc1ccc(NC(=O)CO/N=C(\N)c2nonc2N)cc1,n,n,n,n
CCCCCCOC(=O)/C=C/c1c(C)[nH]c(=O)[nH]c1=O,74,n,n,n
COc1ccccc1C(c1nnnn1CC1CCCO1)N1CCC(C(N)=O)CC1 (configuration not stated),n,n,n,n
Cc1ccc(CNc2ccc(S(=O)(=O)N3CCOCC3)cc2[N+](=O)[O-])cc1,76,x,x,x
O=C(CSc1nc2ccc(NC(=O)CSc3nnnn3-c3ccccc3)cc2s1)Nc1ccccc1,n,x,x,x
COC(=O)CCc1nc2ccccc2[nH]c1=O,n,n,n,n
O=C(CSc1ccc(-c2cccs2)nn1)N1CCCCCC1,n,x,x,x
CC12C=CC3(O1)C(C(=O)N(c1cccnc1)C3C(=O)NC1CCCCC1)C2C(=O)Nc1ccccc1 (configuration not stated),n,n,n,n
Nc1nnnn1/N=C/C=C/c1ccccc1,n,x,x,x
O=C(CCn1c2c(c3ccccc31)CCCC2)NNC(=O)c1ccccc1[N+](=O)[O-],80.6,x,x,x
CCCc1nnc(SCC(=O)O)n1/N=C/c1ccc2c(c1)OCO2,n,n,x,48
O=C(CN1C(=O)c2ccccc2C1=O)N1CCN(c2nnc(-c3ccccc3)c3ccccc23)CC1,n,n,n,n
COc1ccc(NC(=O)CCN2C(=O)C3C4C=CC(C4)C3C2=O)cc1 (configuration not stated),n,x,x,x
COc1ccc(NC(=S)Nc2ccccc2)cn1,n,x,x,x
N#CCc1ccc(NS(=O)(=O)c2cccs2)cc1,64,x,x,x
C=CCN(CC=C)C(=O)Nc1cc(Cl)ccc1OC,53,n,n,n
